BoNT F protease – BoNT F light chain protease inhibition. inhibition, % at 10 µM. Multiplex microsphere protease cleavage assay, flow cytometry. 360,000 compounds, 0.22% hits; in the data active means inhibition above about 35%, passing the limit was not always enough; inconclusive means no clear call, values can overlap the other calls
VHR inh abs – inhibitors of human VHR1 phosphatase (DUSP3); recombinant VHR phosphatase, pNPP absorbance; inhibition, % at 13.3 µM; 290,000 compounds, 0.52% hits; in the data active means inhibition above about 50%
Bead autofluor – flagged as autofluorescent in microsphere protease counterscreen | compound autofluorescence counterscreen, microsphere flow cytometry; hits give high values | fluorescence intensity (no concentration beside the values) | 360,000 compounds, 3.1% hits | AID 624483; in the data active means fluorescence intensity above about 16000; inconclusive means no clear call, values can overlap the other calls
Anthrax LF prot – anthrax lethal factor protease inhibition | P15917 | multiplex microsphere protease cleavage assay, LF | inhibition, % at 10 µM | 360,000 compounds, 0.12% hits
Target sequence (P15917 whole entry, looked up): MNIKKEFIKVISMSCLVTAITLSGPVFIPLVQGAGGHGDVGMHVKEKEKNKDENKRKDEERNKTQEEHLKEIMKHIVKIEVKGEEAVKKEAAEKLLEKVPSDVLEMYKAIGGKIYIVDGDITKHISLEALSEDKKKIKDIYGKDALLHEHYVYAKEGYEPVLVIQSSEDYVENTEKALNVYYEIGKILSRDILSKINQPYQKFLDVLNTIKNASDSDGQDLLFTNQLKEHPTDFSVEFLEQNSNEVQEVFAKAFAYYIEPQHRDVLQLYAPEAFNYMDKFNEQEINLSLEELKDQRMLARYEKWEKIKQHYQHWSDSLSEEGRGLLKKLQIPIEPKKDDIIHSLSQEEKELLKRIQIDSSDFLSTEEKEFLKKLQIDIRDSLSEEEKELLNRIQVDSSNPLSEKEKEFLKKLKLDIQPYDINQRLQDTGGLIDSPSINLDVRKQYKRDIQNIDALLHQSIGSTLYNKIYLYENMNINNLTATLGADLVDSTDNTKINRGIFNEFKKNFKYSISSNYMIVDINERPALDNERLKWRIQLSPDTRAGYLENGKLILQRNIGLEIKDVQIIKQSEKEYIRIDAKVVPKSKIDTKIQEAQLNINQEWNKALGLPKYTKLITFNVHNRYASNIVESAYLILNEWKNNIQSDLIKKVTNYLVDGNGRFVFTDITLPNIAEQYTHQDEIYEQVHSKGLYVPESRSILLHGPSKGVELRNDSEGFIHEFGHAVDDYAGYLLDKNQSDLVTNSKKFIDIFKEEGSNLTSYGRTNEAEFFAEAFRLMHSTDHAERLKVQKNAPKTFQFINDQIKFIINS
BoNT-A LC inh2 – inhibitors of Botulinum neurotoxin A light chain protease | multiplex microsphere protease substrate cleavage, flow cytometry | inhibition, % at 10 µM | 360,000 compounds, 0.17% hits | AID 588499
SARS 3CLpro inh – SARS-CoV 3CLpro protease inhibition; P0C6X7; recombinant SARS-CoV 3CLpro, quenched FRET peptide cleavage; inhibition, % at 6 µM; 290,000 compounds, 0.14% hits; AID 1706; in the data active means inhibition above about 12%
A number is an active result; 0 = inactive; ? = inconclusive; - = not tested or not shown. Most compounds without a hit are left out; they make up all but 3.9% or so of the library. Unless noted, no stated cut-off is given here; in the data, active means inhibition above about 30%; inconclusive means no clear call, values can overlap the other calls; inactive means below that.

SMILES | BoNT F protease | VHR inh abs | Bead autofluor | Anthrax LF prot | BoNT-A LC inh2 | SARS 3CLpro inh
Cc1ccc2occ(/C=N/NC(=O)c3ccncc3)c(=O)c2c1 | 0 | 0 | 0 | 0 | 0 | 0
CC1(Cc2cc(Cl)ccc2C(F)(F)F)C(=O)Nc2cc(C(F)(F)F)ccc21 (configuration not stated) | 0 | - | 0 | 0 | 0 | -
O=C(CN1C(=O)c2cccnc2C1=O)c1ccccc1 | 0 | 0 | 20963 | 0 | 0 | 0
CC1CCN(c2ncnc3c2cnn3-c2ccccc2)CC1 | 0 | 0 | 0 | 0 | 0 | 0
CSC(=NC#N)N1CCN(c2ccc([N+](=O)[O-])cc2)CC1 | 0 | 0 | 0 | 0 | 0 | 0
COc1ccccc1COC(=O)Nc1c(C)nn(C)c1Cl | 0 | 0 | 18871 | 0 | ? | 0
Nc1cc(=O)[nH]c(SCC(=O)Nc2cccc(Cl)c2)n1 | 0 | 0 | 17592 | 0 | 0 | 0
O=C(Cc1ccccc1)Nc1nc(=O)c2ccccc2s1 | 0 | 0 | 0 | 0 | 0 | 0
O=C(O)Cn1ccc2ccccc21 | 0 | 0 | 0 | 0 | 0 | 0
COc1cc(NC(=O)Cc2nn(C)c(=O)c3ccccc23)cc(OC)c1OC | 0 | 0 | 17080 | 0 | ? | 0
COc1ccc(/C(N)=N/OC(=O)CN(C)S(=O)(=O)c2ccccc2)cc1 | 0 | 0 | 0 | 0 | 0 | 0
O=C(NC1(C(F)(F)F)C(=O)Nc2c1c(=O)[nH]c(=O)n2Cc1ccccc1)c1ccc(Cl)cc1 (configuration not stated) | 0 | 0 | 16519 | 0 | 0 | 0
Cc1ccc(NC(=O)c2nnn(CC(=O)Nc3ccccc3)c2N)cc1C | 0 | 0 | 0 | 0 | 0 | 0
CCCC(=O)N1CCC1(C)C(=O)Nc1ccc2c(c1)OCCO2 (configuration not stated) | 0 | - | 0 | 0 | 0 | -
Cc1ccc(-c2nnc3ccc(SCC(=O)Nc4cc(C)on4)nn23)cc1 | 0 | 0 | 20468 | 0 | 0 | 0
CCOC(=O)c1ccc(-n2c(N)c(C(=O)NCc3ccco3)sc2=S)cc1 | 0 | 0 | 23235 | 0 | 0 | 0
Cc1ccc(CSc2ccc(-c3ccco3)nn2)cc1 | 0 | 53 | 0 | 0 | 0 | 0
CCN1CCCC1CNCc1cc(OC)c(OC)c(OC)c1 (configuration not stated) | 0 | 0 | 24874 | 0 | 0 | 0
CCN(CC)CCCN(Cc1cc2cc3c(cc2[nH]c1=O)OCO3)C(=S)NC | 35.3 | 0 | 0 | 0 | 0 | 0
COc1ccc(OC)c(-c2cc(C(=O)Nc3cc(C)n(Cc4ccc(Cl)cc4)n3)no2)c1 | 0 | 0 | 23480 | 0 | 0 | 0
COc1ccc(Cl)cc1S(=O)(=O)NC(C)c1cnn(-c2ccccn2)c1C (configuration not stated) | 0 | - | 0 | 0 | 0 | -
C[C@H]1COC(=O)[C@@H](NC(=O)OCC2c3ccccc3-c3ccccc32)C/C=C\C[C@H](CC(=O)NCCO)C(=O)N1 | 0 | - | 0 | 0 | 0 | -
Cc1ccc(NS(=O)(=O)c2cccc(C(=O)Nc3cccnc3)c2)c(C)c1 | 0 | - | 0 | 0 | 0 | -
CC(=O)c1nn(-c2cccc(Br)c2)cc1C(=O)c1ccc(C)cc1 | ? | 0 | ? | ? | 0 | 0
CCOC(=O)C1C(C(=O)OC)=C(C(=O)OC)c2ccccc2N1S(=O)(=O)C(F)(F)F (configuration not stated) | 0 | - | 0 | 0 | 0 | -
SMILES | BoNT F protease | VHR inh abs | Bead autofluor | Anthrax LF prot | BoNT-A LC inh2 | SARS 3CLpro inh
Cc1ccc(-n2c(=O)c(C#N)cc3c(=O)n4cccc(C)c4nc32)cc1 | 0 | 0 | 20956 | 0 | ? | 0
CC(C)C[C@@H](COCc1cccc(Cl)c1)N1CCN(C(=O)c2ccc(C(F)(F)F)cc2)CCC1=O | 0 | - | 0 | 0 | 0 | -
CCOC(=O)N1CCN(C(=O)COc2cc(=O)n(C)c3ccccc23)CC1 | 0 | 0 | 0 | 0 | 0 | 0
O=C(NCCNS(=O)(=O)c1ccccc1)c1ccc([N+](=O)[O-])cc1 | 0 | 58 | 0 | 0 | 0 | 0
O=C(CC12CC3CC(CC(C3)C1)C2)NCc1ccncc1 | 0 | 0 | 16408 | 0 | 0 | 0
O=Cc1ccc(-c2cccc(C(=O)O)c2)o1 | 0 | 0 | 0 | 0 | 0 | 0
CC(=O)c1cccc(S(=O)(=O)N(CCCO)Cc2cc3ccc(C)cc3[nH]c2=O)c1 | 0 | 0 | 24495 | 0 | 0 | 0
O=C(Nc1cccc(Cl)c1)c1cnn2cccnc12 | 0 | 0 | 23465 | 0 | ? | 0
O=C(NC1(C(F)(F)F)C(=O)Nc2c1c(=O)[nH]c(=O)n2-c1ccc(F)cc1)c1cccnc1 (configuration not stated) | 0 | 0 | 18307 | 0 | 0 | 0
CCCc1nc2oc3c(OC)ncnc3c2c2c1COC(C)(C)C2 | 0 | 0 | 19420 | 0 | 0 | 0
O=C(O)CC(Cn1[nH]nnc1=S)c1ccccc1 (configuration not stated) | 0 | 0 | 22296 | 0 | ? | 0
CC(=O)N1CCN(c2ccc(NC(=O)c3ccc(C)cc3)cc2)CC1 | 0 | 0 | 0 | 0 | 0 | 0
CCOC(=O)N1CCN(C(=O)c2ccc(NS(C)(=O)=O)cc2)CC1 | 0 | 0 | 16339 | 0 | 0 | 0
O=S(=O)(c1cccs1)N1CCN(c2ncccn2)CC1 | 0 | 0 | 0 | 0 | 0 | 0
COc1ccc(-c2ccc(NCCN3CCOCC3)nn2)cc1OC | 0 | 0 | 0 | 0 | 0 | 0
C/C(=N\NS(=O)(=O)c1ccc([N+](=O)[O-])cc1)c1c[nH]c2ccccc12 | 0 | 0 | 0 | 0 | 0 | 0
COCCNC(=O)CN1CCC(NC(=O)Nc2ccc(C(F)(F)F)cc2)CC1 | 0 | 0 | 23251 | 0 | 0 | 0
CC1Cc2ccccc2N1CC(=O)Nc1ccc2c(c1)OCO2 (configuration not stated) | 0 | 0 | 20865 | 0 | 0 | 0
Cc1cc(C)c(NC(=O)CNC(=O)c2ccccc2OCc2c(C)noc2C)c(C)c1 | 0 | - | ? | 0 | 0 | -
COc1ccc(-c2cc(-c3nnc(COC(=O)CC4CC5CCC4C5)o3)c3ccccc3n2)cc1OC (configuration not stated) | 0 | 0 | 0 | 0 | 52 | 0
O=C(NC1(C(F)(F)F)N=C2SCCN2C1=O)c1ccccc1 (configuration not stated) | 0 | 0 | 24460 | 0 | 0 | 0
CC(NC(=O)c1ccco1)C(=O)Nc1nccs1 (configuration not stated) | 0 | - | 0 | 0 | 0 | -
Cn1c(SCc2ccccc2)nnc1-c1ccncc1 | 0 | 0 | 24601 | 0 | ? | 0
O=C(NCc1nnc(SCc2ccc(F)cc2)n1-c1ccc(F)cc1)C12CC3CC(CC(C3)C1)C2 | 0 | 0 | 0 | 0 | 0 | 0
Cc1ccc(S(=O)(=O)C(CCC(=O)c2ccc(Cl)cc2)C(N)=O)cc1 (configuration not stated) | 0 | 0 | 21117 | 0 | 0 | 0
CCCN(Cc1cc2ccc(C)cc2[nH]c1=O)S(=O)(=O)c1ccccc1 | 0 | 0 | 0 | 0 | 0 | 0
COc1ccccc1CNS(=O)(=O)c1ccc(-n2cccn2)cc1 | 0 | 0 | 0 | 0 | 0 | 0

Source: PubChem
